Compound activity (PubChem)
p53 PUMA act – mutant p53 pathway re-activators, primary screen, cell-based, SW480, luciferase, single point, HTS; SW480 PUMA-promoter luciferase, p53 mutant reactivation; activation, % at 9.98 µM; 1.5% of 28,000 active; in the data active means activation above about 52%
ID4 binder – binders of human ID4 protein, primary screen, biochemical, small molecule microarray, single point; DNA-binding protein inhibitor ID-4 (Homo sapiens), P47928; calls only; Flag-ID4 binding, fluorescence F/B; AID 624137, 2012; 1.2% of 31,000 active; call rule not given here;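 further: a binder raises fluorescence above local background on the spot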
Target sequence (P47928 whole entry, looked up): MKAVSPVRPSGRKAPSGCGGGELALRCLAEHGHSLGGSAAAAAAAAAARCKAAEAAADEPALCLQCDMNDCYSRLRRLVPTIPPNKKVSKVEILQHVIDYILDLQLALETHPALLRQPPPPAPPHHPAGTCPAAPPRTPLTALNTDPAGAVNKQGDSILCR
Active calls of the source: *; i = inactive; nt = no result given; + = active, no number. Hits are enriched below; roughly 2.3% of the tested compounds scored in any of these assays.

SMILES | p53 PUMA act | ID4 binder
Cc1ccc(-n2nnnc2SCC(=O)c2ccc(O)c(O)c2)cc1 | -37 | i
CCn1cc(CN(C)C(=S)Nc2cccc(C(C)=O)c2)c(C)n1 | -6 | i
COc1ccc(C(=O)NCc2occc2C(=O)O)cc1 | 2 | i
Cc1c(C(=O)Nc2nnc(SCc3ccccc3F)s2)oc2ccccc12 | 24 | i
COc1ccc(-c2noc(CCCN3C(=O)c4ccccc4C3=O)n2)cc1OC | 17 | i
COc1cc(OC)cc(C(=O)NCc2nc(-c3ccccc3)no2)c1 | -2 | i
CN1CCN(C2=Cc3ccccc3Oc3ccc(Cl)cc32)CC1 | nt | i
COc1ccc(OCC(=O)Nc2cccc(-c3nnc4c5ccccc5c(C)nn34)c2)cc1 | 101* | i
C[C@H]1CN([C@@H](C)CO)C(=O)CCCn2nncc2CO[C@H]1CN(C)CC1CCCCC1 | nt | i
CCCC(=O)n1nc(-c2ccc(Cl)cc2)nc1NCc1ccco1 | 107* | i
COc1ccc(NC(=O)COc2ccccc2Cl)c([N+](=O)[O-])c1 | 84* | i
COc1ccc(Cl)cc1NC(=O)CSc1nnc(-c2cc3cc(Br)ccc3o2)n1C | 52* | i
C[C@@H]1CN([C@H](C)CO)S(=O)(=O)c2ccc(-c3cccc(C(=O)N(C)C)c3)cc2O[C@H]1CN(C)C(=O)Nc1ccc(F)cc1 | 10 | +
N#Cc1c(NC(=O)COc2ccc3c(-c4ccccc4)cc(=O)oc3c2)sc2c1CCC2 | 0 | i
C[C@H](CO)N1C[C@H](C)[C@@H](CN(C)C(=O)c2ccncc2)Oc2cc(C3=CCCC3)ccc2S1(=O)=O | 10 | +
O=C(Nc1cc(Cl)cc(Cl)c1)N1CCC(n2cccc2)CC1 | 9 | i
CNC[C@@H]1Oc2ccc(NS(=O)(=O)c3ccccc3)cc2C(=O)N([C@@H](C)CO)C[C@H]1C | 3 | +
C=CC1CN(C=O)CCC1CCC(=O)c1ccnc2ccccc12 (stereo unspecified) | -1 | i
O=C(O)COc1ccc(NC(=O)c2ccc(NC(=O)c3ccco3)cc2)cc1 | -14 | +
CC(C)CNC(=O)[C@@]1(C)c2ccccc2C(=O)N(Cc2cc(F)cc(C(F)(F)F)c2)[C@H]1c1ccc(CO)cc1 | nt | i
COc1ccc(OC)c(NC(=O)c2ccc(Cl)c(S(=O)(=O)Nc3ccc(C)cc3)c2)c1 | -3 | i
COc1cccc(NC(=O)CNC(=O)c2ccccc2)c1 | 57* | i
O=C1c2ccccc2S(=O)(=O)N1CC(O)Cn1ccc2ccccc21 (stereo unspecified) | 17 | +
COc1ccc(OC)c(NC(=O)c2ccc(C)c(S(=O)(=O)Nc3ccc(C)cc3)c2)c1 | 1 | +
CC(=O)c1ccc(NC(=O)Cn2cnc3ccccc3c2=O)cc1 | 15 | i
SMILES | p53 PUMA act | ID4 binder
COc1ccccc1-c1ccc2c(c1)O[C@H](CN(C)Cc1ccc3c(c1)OCO3)[C@H](C)CN([C@@H](C)CO)S2(=O)=O | -18 | i
COc1cc(S(=O)(=O)n2nnc3ccccc32)c(OC)cc1Cl | 6 | +
O=C(CSc1nnnn1-c1ccccc1)Nc1ccc(Cl)c(C(=O)O)c1 | 3 | +
COc1cccc(OCC(=O)Nc2ccc(Sc3ccc([N+](=O)[O-])cc3)cc2)c1 | 2 | i
Cn1c(SCC(=O)Nc2cccc(F)c2)nnc1-c1cc2ccccc2o1 | -10 | i
N#Cc1c(NC(=O)Cn2c(=O)oc3cc(Br)ccc32)sc2c1CCCC2 | 7 | i
O=C(COc1ccc(Cl)cc1Cl)Nc1ccc(-c2nc3ccccc3s2)c(O)c1 | 8 | i
C[C@@H]1CCCCO[C@@H](CN(C)Cc2ccncc2)[C@H](C)CN([C@@H](C)CO)C(=O)c2cc(NC(=O)Nc3ccccc3)ccc2O1 | -8 | i
COC(=O)c1ccc(OCC(=O)Nc2cc(OC)ccc2OC)c(OC)c1 | 5 | i
C/C=C/c1cnc2c(c1)C(=O)N([C@@H](C)CO)C[C@@H](C)[C@@H](CN(C)C(=O)Nc1cccc(OC)c1)O2 | 3 | nt
Cc1ccc(Cl)c(NC(=O)NCCN2CCN(c3ccccc3[N+](=O)[O-])CC2)c1 | -6 | i
CO[C@@H]1CN(C)C(=O)c2ccc(NC(C)=O)cc2OC[C@@H](C)N(CCc2ccccc2)C[C@H]1C | nt | +
O=C(CSc1nnc(C2COc3ccccc3O2)n1-c1ccccc1)c1ccc([N+](=O)[O-])cc1 (stereo unspecified) | 9 | i
O=C(O)CCSc1nc(-c2ccccc2)c(-c2ccccc2)[nH]1 | -7 | +
CC(=O)NNC(=O)N1Cc2ccccc2Oc2ccc(Cl)cc21 | 2 | +
Cc1ccc(C)c(OCC(=O)Nc2cccc(-c3nc4ccccc4o3)c2)c1 | -4 | i
COc1ccccc1NC(=O)c1c(NC(=O)COc2ccccc2)sc(C)c1C | -11 | i
COc1cc(CO)ccc1OCC(=O)Nc1ccccc1F | 64* | i
